According to PubChem BioAssay AID1236 (Emory University Molecular Libraries Screening Center, 2008):
In all, about 220,000 compounds went through this assay and about 800 (0.36%) were called active. The sample as a whole holds a higher share of actives than the screen did. A number with no mark means an inactive call.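 Rule for the calls: active = inhibition above about 50% (limit read from the data); inactive = the rest.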

tested on: calpain II (m-calpain), Sus scrofa; test: inhibitors of pig calpain II, primary screen, biochemical, fluorogenic peptide substrate, 1536-well (AID 1236); settings: purified calpain II, 30 min, at 16 µM, active compounds read high

Structure (SMILES)	inhibition
O=C1Nc2ccc([N+](=O)[O-])cc2C1=Nc1cccc(CO)c1	21.2%
CCC(C(=O)OCC(=O)Nc1ccccc1-c1ccccc1)c1ccccc1 (configuration not stated)	56.9% (active)
CCc1nnc(NC(=O)CCCSc2nc3ccccc3[nH]2)s1	2.67%
CCOC(=O)Nc1ccc(S(=O)(=O)N(C)C(C)C)cc1	-5.03%
Cc1ccc2[nH]cc(CCNC(=O)c3ccc([N+](=O)[O-])cc3)c2c1	9.36%
O=C(NC(=S)Nc1ccc(NC(=O)c2cccs2)cc1)c1ccc([N+](=O)[O-])cc1	9.92%
O=C(/C=C/c1ccc(Cl)cc1)N1CCN(c2ccccc2[N+](=O)[O-])CC1	37.4%
Cc1cc(NC(=O)/C=C/C(=O)N(CC(=O)NC2CCCC2)c2ccc(F)cc2)no1	1.62%
CCOc1ccc(C(=O)Nc2nccs2)cc1[N+](=O)[O-]	0.78%
Cn1nc(C(C)(C)C)c(NC(=O)c2sccc2Cl)c1C(C)(C)C	-8.61%
Cc1cc([N+](=O)[O-])c(-c2ccc(/C=N/n3cnnc3)o2)cc1Cl	58.9% (active)
CC1=NNC(=O)C1CCC(=O)N/N=C\c1cccc(Cl)c1 (configuration not stated)	-0.56%
O=C(COC(=O)CCCSc1nc2ccccc2[nH]1)Nc1ccc(Oc2ccccc2)cc1	51.3% (active)
Cn1c(N)c(C(=O)COC(=O)C23CC4CC(CC(C4)C2)C3)c(=O)n(C)c1=O	79.2% (active)
NS(=O)(=O)c1ccc(CNC(=O)c2cnccn2)cc1	-9.46%
CCn1c(SCC(=O)Nc2ccc(S(=O)(=O)Nc3onc(C)c3C)cc2)nnc1-c1ccccc1	-78.3%
Cc1cccc(N(C)C(=O)c2cc3c(=O)[nH]c4ccc(C)cc4c3s2)c1	-47.9%
O=C(CCS(=O)(=O)Cc1ccccc1)Nc1ccc2c(c1)OCCO2	-23.4%
CC(=O)c1ccc(NC(=O)C2CC(=O)Nc3nc4ccccc4n32)cc1 (configuration not stated)	-19.9%
CSCc1cc(N2CCOCC2)nc(SCc2ccc(Cl)cc2Cl)n1	53.9% (active)
CNc1nc(SC)nc(N(C#N)CC(=O)OC)n1	-4.33%

Structure (SMILES)	inhibition
O=c1cc(N2CCN(Cc3ccccc3)CC2)c(-c2ccccc2)n[nH]1	-13.6%
Cc1cc(C(=O)OCC(=O)c2c(N)n(C)c(=O)n(C)c2=O)c(C)o1	32.4%
COc1ccc(Cl)cc1C(=O)Nc1ccc(N(C)C(C)=O)cc1	-12.6%
C=CCn1c(-c2ccc(Cl)cc2)ccc(C#N)c1=O	-6.13%
O=C(Oc1cccc(NC2=NS(=O)(=O)c3ccccc32)c1)c1ccncc1	-20.9%
Cc1coc2cc3oc(=O)c(CCC(=O)O)c(C)c3cc12	-98.6%
CC(C)N(Cc1ccccc1)C(=S)Nc1ccc(OC(F)F)cc1	18.2%
Cc1ccc(C)c2c1cc(C)c1nnc(SCC(=O)Nc3cccc(C(=O)O)c3)n12	-13.6%
N=c1oc2ccccc2cc1C(=O)N/N=C/c1ccccc1	14.5%
COc1ccc(C(=O)O/N=C(\N)Cc2ccc(Cl)cc2Cl)cc1OC	11.8%
CCNC(=O)N1c2ccccc2Sc2ccccc21	-4.08%
CCOC(=O)CN(C)S(=O)(=O)c1ccc(-c2cc(C(=O)OC)sc2C(F)(F)F)cc1	17.5%
CC(C)c1nccn1S(=O)(=O)c1cc([N+](=O)[O-])ccc1Cl	12%
COc1ccc(CN2CCCCC2C)cc1OC (configuration not stated)	-66%
COc1ccc(C(=O)C2CCCN(C(=O)c3cc4nc(C)cc(C)n4n3)C2)cc1F (configuration not stated)	-25.8%
CSCCC(NS(=O)(=O)c1ccc2c(c1)oc(=O)n2C)C(=O)NC1CCCc2ccccc21 (configuration not stated)	30.2%
CCCCC(CC)CNC(=O)CCCCn1c(=O)[nH]c2ccsc2c1=O (configuration not stated)	13.6%
O=C(NCCc1csc(-c2ccccc2)n1)c1ccccc1F	18.7%
COC(=O)CCCC1=CC2=CC(=O)C(C)(OC(=O)c3cccs3)C(=O)C2=CN1c1cccc(C#N)c1 (configuration not stated)	-53.3%
O=C(CSc1ccc(C(F)(F)F)cc1[N+](=O)[O-])NCCOc1ccccc1	-9.45%
N#CCCCn1c(O)c(N=NC(=O)C(O)c2ccccc2)c2ccccc21 (configuration not stated)	-3.6%

Structure (SMILES)	inhibition
COc1cc(/C=N/O)cc(Br)c1OCc1cccc(Cl)c1	56.7% (active)
Fc1c(F)c(C(F)(F)F)c(F)c(F)c1N1CCN(c2ccc3nnc(C(F)(F)F)n3n2)CC1	58.9% (active)
N#Cc1ccc(N2Cc3ccccc3/C2=N/C(=O)Nc2ccc(Cl)cc2)cc1	-5.24%
O=C(N/N=C\c1cccc(Br)c1)c1ccccc1-n1cccc1	68% (active)
COc1ccc(C)cc1NC(=O)c1ccc(-c2ccc(C(C)=O)cc2)o1	-135%
CC(C)(C)c1ccc(CCC2OCC(CN3CCOCC3)O2)cc1 (configuration not stated)	-40.5%
CC(C)Cc1nnc(NC(=O)CCC(=O)Nc2ccc3cn[nH]c3c2)s1	-10.5%
CC(=O)c1c(N)n(C)c(=O)n(C)c1=O	-24.4%
O=C(Nc1cc2c3c(c1)C1CCCC1CN3CC1CCCC21)c1ccc([N+](=O)[O-])cc1 (configuration not stated)	-34.8%
CCCN(C(=O)CSc1nnnn1C)c1c(N)n(Cc2ccccc2)c(=O)[nH]c1=O	-5.69%
C=CCN(c1ccccc1C(=O)NCC(=O)OCC)S(=O)(=O)c1ccc(C)cc1	-6.73%
CC(C)(C)c1cc(C(=O)NN)n(Cc2ccc(Cl)cc2Cl)n1	17.2%
COc1ccc(C(=O)Nc2cc(C)ccc2NC(=O)COc2ccccc2)cc1	51.4% (active)
COc1ccc(-c2nnc3ccc(SCc4ccccc4)nn23)cc1	-6.26%
O=C(c1ccccc1)N1CCN(c2ccc([N+](=O)[O-])c(NCc3ccco3)c2)CC1	54.3% (active)
COc1ccc(OC)c2[nH]c(=O)c(CCNC(=O)C(=O)c3c[nH]c4ccccc34)cc12	-38.9%
NC(=O)CC[C@@H]1NC(=O)[C@H](CO)NC(=O)c2cc([N+](=O)[O-])cc(I)c2NCC[C@@H](C(N)=O)NC1=O	-33.7%
COc1ccc(/C=C(\NC(=O)c2ccc(OCC(C)C)cc2)C(=O)OCc2ccco2)cc1	14.9%
O=C(Nc1ccc(S(=O)(=O)Nc2nccs2)cc1)c1cc(-c2ccncc2)nc2ccccc12	-37.6%
CC(O)C(NS(=O)(=O)c1ccc(Cl)cc1)C(=O)OCc1cc([N+](=O)[O-])cc2c1OCOC2 (configuration not stated)	-6.26%
